Data: PubChem BioAssay
Active and inactive are the calls of the source. Unless noted, how the calls were made is not given here.

What was measured:
[1] = compound effects on lung adenocarcinoma cell viability – A549, calcein-AM fluorescence, 48 h, basal, profiling panel (AID 1162); details: higher = more signal; further: test concentration not given here
[2] = compound effects on differentiated 3T3-L1 adipocyte viability – cell-based, 3T3-L1 adipocytes, calcein-AM fluorescence, 48 h, basal, profiling panel (AID 1163); details: 3T3-L1 adipocytes viability, higher = more signal; further: test concentration not given here
[3] = compound effects on hepatocellular carcinoma cell viability – HepG2, calcein-AM fluorescence, 48 h, basal, profiling panel (AID 1164); details: higher = more signal; further: test concentration not given here
[4] = compound effects on multiple myeloma cell viability – MM1S, calcein-AM fluorescence, 48 h, basal, profiling panel (AID 1165); details: higher = more signal;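 further: viability of MM1S multiple myeloma cells under basal unstimulated conditions; test concentration not given here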
[5] = calcein-AM signal in unstimulated myeloma cells – cell-based, calcein-AM fluorescence, 48 h, PK04 Diversity Set, profiling panel (AID 1166); details: RPMI8226 myeloma viability, higher = more signal;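 further: cells grown under basal conditions without added stimulus; test concentration not given here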
[6] = JC-1 mitochondrial signal, unstimulated HepG2 cells – cell-based, JC-1 fluorescence, 24 h, 100 nL compound, profiling panel (AID 1167); details: HepG2 mitochondrial potential, higher = more signal; further: test concentration not given here
[7] = JC-1 mitochondrial signal, unstimulated adipocytes – cell-based, JC-1 fluorescence, 3T3-L1 adipocytes, 24 h, 100 nL compound, profiling panel (AID 1168); details: JC-1 mitochondrial fluorescence, higher = more signal, called active from +8 up or from −8 down; further: test concentration not given here
[8] = JC-1 mitochondrial signal, unstimulated myeloma cells – cell-based, JC-1 fluorescence, RPMI8226, 24 h, 100 nL compound, profiling panel (AID 1169); details: JC-1 mitochondrial potential fluorescence, higher = more signal; further: test concentration not given here
[9] = JC-1 mitochondrial signal, unstimulated MM1S myeloma – cell-based, JC-1 fluorescence, 24 h, 100 nL compound, profiling panel (AID 1170); details: MM1S mitochondrial potential, higher = more signal; further: test concentration not given here
[10] = resazurin metabolic signal in A549 cells – cell-based, resazurin fluorescence, 24 h, PK04 Diversity Set, profiling panel (AID 1171); details: A549 viability, higher = more signal, called active from +8 up or from −8 down; further: test concentration not given here
[11] = resazurin metabolic signal in HepG2 cells – cell-based, resazurin fluorescence, 24 h, PK04 Diversity Set, profiling panel (AID 1172); details: HepG2 viability, higher = more signal; further: test concentration not given here
[12] = budding yeast growth changes without added modifier – OD600, strain BY4716, 24 h, basal condition, primary screen (AID 1173); details: S. cerevisiae BY4716 growth, OD600, 24 h; higher = more signal, called active from +8 up or from −8 down
[13] = viability profiling in MM1S myeloma cells – cell-based, resazurin fluorescence, basal, 24 h, PK04 Diversity Set, profiling panel (AID 1174); details: higher = more signal, called active from +8 up or from −8 down; further: test concentration not given here
[14] = target: Dihydroorotate dehydrogenase (quinone), mitochondrial (Plasmodium falciparum (isolate 3D7)) (UniProt Q08210); test: inhibition of P. falciparum DHODH – biochemical, C-terminal His tag, absorbance 600 nm, primary screen (AID 1175); details: PfDHODH enzyme, DCIP absorbance 600 nm; higher = more signal, called active from +8 up or from −8 down;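 further: recombinant parasite enzyme with a five histidine tag at its C terminus; test concentration not given here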
[15] = inhibition of PAO1 biofilm formation – strain PAO1, LB-PBS medium, absorbance 600 nm, primary screen (AID 1176); further: test concentration not given here; details: P. aeruginosa PAO1 growth/biofilm, A600, 12 h; higher = more signal
[16] = growth modulation of vineyard yeast isolate – strain RM11-1a, OD600, basal, 24 h, primary screen (AID 1177);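 further: cultures grown under basal conditions with no added stressor; test concentration not given here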; details: S. cerevisiae RM11-1a growth, OD600, 24 h; higher = more signal, called active from +8 up or from −8 down
[17] = growth of efflux-deficient E. coli DRC39 – strain DRC39, OD650, 24 h, E. coli filamentation inducers, primary screen (AID 1178);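 further: growth measured as culture turbidity by optical density at 650 nm; test concentration not given here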; details: E. coli DRC39 acrAB, higher = more signal, called active from +8 up or from −8 down
[18] = growth of efflux-deficient E. coli DRC39 – strain DRC39, OD650, 48 h, E. coli filamentation inducers, primary screen (AID 1179);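 further: screen aims at cell division blockers that make cells filament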; details: E. coli DRC39 delta-acrAB growth, higher = more signal, called active from +8 up or from −8 down
[19] = viability profiling in RPMI8226 myeloma cells – cell-based, resazurin fluorescence, basal, 24 h, PK04 Diversity Set, profiling panel (AID 1180); details: higher = more signal;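 further: RPMI8826 multiple myeloma cell line at 5000 cells per well; test concentration not given here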
[20] = target: E3 ubiquitin-protein ligase XIAP (Homo sapiens) (UniProt P98170); test: small molecules binding XIAP protein – biophysical, small-molecule microarray, fluorescence 635 nm, primary screen (AID 1181); details: higher = more signal;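 further: score merges 667 nm emission and signal to noise over triplicate slides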
Chain of E3 ubiquitin-protein ligase XIAP (Homo sapiens) (P98170 whole entry, looked up): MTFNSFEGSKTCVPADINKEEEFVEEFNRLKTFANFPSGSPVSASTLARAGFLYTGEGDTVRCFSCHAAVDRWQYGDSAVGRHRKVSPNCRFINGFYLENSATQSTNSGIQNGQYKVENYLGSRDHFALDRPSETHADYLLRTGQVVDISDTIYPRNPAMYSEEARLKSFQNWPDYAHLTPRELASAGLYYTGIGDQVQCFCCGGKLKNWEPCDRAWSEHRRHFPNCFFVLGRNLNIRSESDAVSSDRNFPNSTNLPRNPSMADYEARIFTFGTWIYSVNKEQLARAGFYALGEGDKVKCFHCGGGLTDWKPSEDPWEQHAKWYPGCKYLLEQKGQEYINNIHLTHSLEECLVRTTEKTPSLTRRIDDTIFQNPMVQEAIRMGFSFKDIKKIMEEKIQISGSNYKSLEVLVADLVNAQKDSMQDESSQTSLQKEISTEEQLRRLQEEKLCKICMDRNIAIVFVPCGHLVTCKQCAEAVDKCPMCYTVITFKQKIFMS

Chain of Dihydroorotate dehydrogenase (quinone), mitochondrial (Plasmodium falciparum (isolate 3D7)) (Q08210 whole entry, looked up): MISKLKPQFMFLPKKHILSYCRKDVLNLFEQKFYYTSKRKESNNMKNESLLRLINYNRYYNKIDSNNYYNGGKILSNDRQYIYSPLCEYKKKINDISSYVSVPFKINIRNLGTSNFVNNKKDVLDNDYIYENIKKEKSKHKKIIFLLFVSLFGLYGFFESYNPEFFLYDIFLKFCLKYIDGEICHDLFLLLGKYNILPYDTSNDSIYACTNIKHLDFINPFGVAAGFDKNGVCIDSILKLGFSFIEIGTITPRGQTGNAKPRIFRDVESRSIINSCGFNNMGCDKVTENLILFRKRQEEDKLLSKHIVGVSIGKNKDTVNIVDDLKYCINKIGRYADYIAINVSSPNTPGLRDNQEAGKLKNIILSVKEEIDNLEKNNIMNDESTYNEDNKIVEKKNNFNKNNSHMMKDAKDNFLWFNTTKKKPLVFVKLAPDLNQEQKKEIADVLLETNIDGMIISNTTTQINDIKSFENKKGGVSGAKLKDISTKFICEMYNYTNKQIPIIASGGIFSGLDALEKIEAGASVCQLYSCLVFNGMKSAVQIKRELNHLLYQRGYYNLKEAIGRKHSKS

SMILES | z-score [1] | z-score [2] | z-score [3] | z-score [4] | z-score [5] | z-score [6] | z-score [7] | z-score [8] | z-score [9] | z-score [10] | z-score [11] | z-score [12] | z-score [13] | composite z-score [14] | z-score [15] | z-score [16] | z-score [17] | z-score [18] | z-score [19] | composite z-score [20]
CC[C@@H]1C=C(C(=O)O)[C@H](c2ccc(C#N)cc2)N1S(=O)(=O)c1ccc(C)cc1 | -0.484 | -0.364 | -1 | 0.492 | -0.95 | -0.968 | -0.552 (inactive) | 0.875 | -1.06 | -0.858 (inactive) | -0.835 | 0.965 (inactive) | -0.933 (inactive) | -1.93 (inactive) | -0.0601 (inactive) | -0.242 (inactive) | -0.266 (inactive) | -0.0211 (inactive) | -1.21 | 0.0153
C=C[C@@H](OC)[C@H](OC(=O)Nc1ccc(OC)cc1)c1ccc(O)c(F)c1 | -0.705 | 0.792 | -0.723 | -2.17 | -2.47 | -2.82 | -1.1 (inactive) | -0.276 | -0.0233 | -0.0973 (inactive) | -0.902 | -6.91 (inactive) | -0.967 (inactive) | -1.1 (inactive) | 0.741 (inactive) | -0.175 (inactive) | 0.146 (inactive) | -0.355 (inactive) | -0.877 | 0.252
CN(C)C(=O)[C@]1(CCC(=O)OC(C)(C)C)N=C(c2ccc(OCCCO)cc2)O[C@@H]1c1ccccc1CN=[N+]=[N-] | -0.307 | 0.911 | 0.697 | 0.545 | 0.259 | 1.74 | -0.682 (inactive) | 0.124 | -0.412 | 0.669 (inactive) | 1.52 | -0.756 (inactive) | 0.136 (inactive) | -0.369 (inactive) | -0.36 (inactive) | -0.0274 (inactive) | 0.0547 (inactive) | -0.0727 (inactive) | 0.471 | -0.0501
COC(=O)[C@@]1(Cc2ccc(F)cc2)[C@H]2c3cc(C(=O)N4CCCC4)n(CCc4c[nH]c5ccccc45)c3C[C@H]2CN1C(=O)c1ccccc1 | -1.41 | -0.743 | -1.33 | -1.57 | -3.02 | 0.28 | -0.222 (inactive) | -0.915 | -1.21 | -1.22 (inactive) | -1.03 | 1.74 (inactive) | -2.23 (inactive) | -0.106 (inactive) | 0.343 (inactive) | 0.0323 (inactive) | -1.4 (inactive) | -0.319 (inactive) | -2.94 | -0.018
CCCCC(CC)C(O)C1C=CC2C(=O)N(C)C(=O)C2N1Nc1ccccc1 (stereo not given) | -0.959 | -1.12 | -0.195 | -0.0591 | -0.885 | -1.02 | -1.03 (inactive) | -0.3 | -0.348 | -0.83 (inactive) | -0.339 | -0.027 (inactive) | -0.916 (inactive) | -0.206 (inactive) | 0.723 (inactive) | 0.468 (inactive) | -0.861 (inactive) | -0.389 (inactive) | -0.97 | 0.0297
C[N+](C)(C)CCCC[C@@H]1NC(=O)[C@@H]2C[C@H](C(=O)NCCCCCCN)[C@H](c3cccc(OCCO)c3)N2C1=O | -0.148 | 1 | 0.649 | 0.651 | -0.013 | 0.746 | -0.17 (inactive) | -0.711 | 0.246 | -0.518 (inactive) | -0.418 | -0.22 (inactive) | -0.0181 (inactive) | 0.441 (inactive) | -0.117 (inactive) | -0.0966 (inactive) | 0.342 (inactive) | 0.743 (inactive) | -1.3 | 0.215
CC1CC/C=C\[C@H]2OC34C=CCN(c5ccc6ccccc6c5)C(=O)[C@H]3N(CCCO)C(=O)[C@@H]4C2C(=O)O1 (stereo not given in full) | -0.391 | -0.229 | -0.597 | -0.144 | -0.143 | -0.519 | -0.856 (inactive) | 0.17 | 0.707 | -0.525 (inactive) | -0.829 | 0.723 (inactive) | -0.644 (inactive) | 0.676 (inactive) | -0.829 (inactive) | 0.822 (inactive) | -0.587 (inactive) | -0.723 (inactive) | 0.0719 | 0.275
COc1ccc(CCNC(=O)[C@@H]2c3ccccc3C(=O)N(C3CCCCC3)[C@H]2c2ccc(CO)cc2)cc1 | 1.19 | 1.1 | 0.383 | 0.05 | -0.746 | 1.83 | -0.053 (inactive) | -0.726 | 0.337 | 0.332 (inactive) | -0.0966 | 0.162 (inactive) | -0.298 (inactive) | 0.77 (inactive) | 1.32 (inactive) | 0.726 (inactive) | -0.712 (inactive) | -1.39 (inactive) | 0.978 | -0.0349
COc1ccc([Si](C)(C)[C@@H]2[C@@H](CCO)O[C@]3(C(=O)N(Cc4ccccc4)c4ccc(N5C(=O)c6cccc7cccc5c67)cc43)[C@H]2C)cc1 | -0.768 | -0.384 | -0.916 | -0.61 | -2.73 | -0.555 | 0.943 (inactive) | -0.751 | -1.3 | -0.149 (inactive) | -0.0019 | 0.282 (inactive) | 0.274 (inactive) | -0.488 (inactive) | 2.24 (inactive) | 4.59 (inactive) | 2.16 (inactive) | 1.45 (inactive) | -0.298 | -0.152
